Test results from PubChem BioAssay (NCI).
About 79,000 compounds went through this panel and 15% of them were active in at least one assay; those are over-represented in the sample as a whole. A number with no mark means an inactive call. Active and inactive are the calls of the source. Cut-off read from the data, not from the text of the source: active = growth inhibition above about 70%; inactive = the rest.

What was measured:
[1] = NCI Yeast Anticancer Drug Screen. Data for the rad50 strain (AID 155);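 note: 0% = growth of vehicle-only cultures of the same strain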; conditions: S. cerevisiae rad50 strain growth inhibition, stronger effect = higher value
In short: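 A DNA repair-deficient yeast mutant serves as the test organism; compound-induced growth inhibition is calculated against vehicle-treated cells.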

[2] = NCI Yeast Anticancer Drug Screen. Data for the mec2-1 strain (AID 157); conditions: S. cerevisiae mec2-1 strain, stronger effect = higher value
In short: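 Each compound was tested on mec2-1 yeast, a strain altered in DNA damage repair or cell cycle control. Growth inhibition is reported relative to vehicle.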

[3] = NCI Yeast Anticancer Drug Screen. Data for the sgs1 mgt1 strain (AID 161);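 note: 0% = growth of cultures given vehicle only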; conditions: S. cerevisiae sgs1 mgt1 strain, stronger effect = higher value
In short: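 Inhibition of yeast growth, normalised to vehicle-treated controls, is reported for a strain bearing genetic alterations in DNA damage repair.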

[4] = NCI Yeast Anticancer Drug Screen. Data for the cln2 rad14 strain (AID 165);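 note: 0% = growth equal to vehicle treated cultures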; conditions: S. cerevisiae cln2 rad14 strain, stronger effect = higher value
In short: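 Test compounds were added to cln2 rad14 yeast cultures; inhibition of growth was then determined by comparison with vehicle treatment.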

[5] = NCI Yeast Anticancer Drug Screen. Data for the bub3 strain (AID 167); conditions: S. cerevisiae bub3 mutant strain, stronger effect = higher value
In short: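 Inhibition values come from growth of compound-treated mutant yeast normalised to vehicle-treated controls.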

[6] = NCI Yeast Anticancer Drug Screen. Data for the mlh1 rad18 strain (AID 175); conditions: S. cerevisiae mlh1 rad18 strain growth inhibition, stronger effect = higher value
In short: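 Inhibition values reflect reduced growth of mutant yeast versus vehicle-treated controls following compound exposure; the mutations affect DNA damage repair.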

[7] = at 5.0 µM (retest, dose inferred, filed as 0.5)
[8] = at 50.0 µM (retest, dose inferred, filed as 5.0)

| Structure (SMILES) | growth inhibition [1, 7] | growth inhibition [1, 8] | growth inhibition ([1]; at 50.0 µM) | growth inhibition [2, 7] | growth inhibition [2, 8] | growth inhibition ([2]; at 50.0 µM) | growth inhibition [3, 7] | growth inhibition [3, 8] | growth inhibition ([3]; at 50.0 µM) | growth inhibition [4, 7] | growth inhibition [4, 8] | growth inhibition ([4]; at 50.0 µM) | growth inhibition [5, 7] | growth inhibition [5, 8] | growth inhibition ([5]; at 50.0 µM) | growth inhibition [6, 7] | growth inhibition [6, 8] | growth inhibition ([6]; at 50.0 µM) |
| --- | --- | --- | --- | --- | --- | --- | --- | --- | --- | --- | --- | --- | --- | --- | --- | --- | --- | --- |
| Cc1ccc(NC(=O)c2cc3ccccc3c(N=Nc3cc(S(=O)(=O)O)ccc3O)c2O)c(C)c1 | 33% | 85% (active) | 71.8% (active) | 33% | 84% (active) | 52.3% | 56% | 92% (active) | 78.7% (active) | 29% | 43% | 59.9% | 50% | 92% (active) | 82.8% (active) | 57% | 87% (active) | 80.8% (active) |
| CN(C)c1cc2nc3ccccc3nc2cc1O | 2% | 46% | 62.9% | -1% | 53% | 15.6% | -1% | 26% | 34.6% | -7% | 34% | 45.8% | -3% | 59% | 94.5% (active) | 7% | 76% (active) | 81.9% (active) |
| CC1CCN(CCC(=O)c2cccc(O)c2)CC1 | 4% | 57% | 48.5% | -5% | 44% | 36.3% | 2% | 48% | 29.8% | -2% | 26% | 21.1% | -16% | 39% | 15.5% | 10% | 77% (active) | 65.8% |
| CC(=O)O[C@]1(C(C)=O)CC[C@H]2[C@@H]3C[C@H](C)C4=CC(=O)NCC[C@]4(C)[C@H]3CC[C@@]21C | 0% | 87% (active) | 93.2% (active) | 20% | 91% (active) | 94.6% (active) | -20% | 90% (active) | 88% (active) | 6% | 81% (active) | 90.1% (active) | 14% | 92% (active) | 92% (active) | 6% | 90% (active) | 94.5% (active) |
| COc1ccc(CN(C)c2c(C)ccc3ccccc23)cc1 | 10% | 85% (active) | 5.3% | 2% | 58% | -2.9% | 2% | 78% (active) | 23.3% | 2% | 59% | -15.2% | 1% | 98% (active) | 79.6% (active) | 3% | 78% (active) | 13.2% |
| Cn1cc(/C=C/[N+](=O)[O-])c2ccc(OCc3ccccc3)cc21 | 2% | -6% | 4.75% | -3% | -7% | 37% | 4% | 4% | 10.2% | 10% | 54% | 17.5% | 14% | 34% | 76.3% (active) | 3% | 11% | 16.9% |
| CC1SC(=S)N(c2ccc(Cl)cc2)C1=O (stereo not given) | 4% | 68% | 71% (active) | 0% | 31% | 80.7% (active) | 2% | 47% | 45.5% | 3% | 28% | -108% | -3% | 28% | 85.5% (active) | 3% | 69% | 71.8% (active) |
| O=c1c(S(=O)(=O)Oc2ccccc2)coc2cc(F)ccc12 | 99% (active) | 100% (active) | 81.7% (active) | 99% (active) | 100% (active) | 86.7% (active) | 99% (active) | 100% (active) | 90.2% (active) | 99% (active) | 100% (active) | 91.5% (active) | 99% (active) | 100% (active) | 91% (active) | 99% (active) | 100% (active) | 93.1% (active) |
| C=Cc1ccc(B2NCCO2)cc1 | -2% | 99% (active) | 99.7% (active) | 7% | 97% (active) | 99.5% (active) | -8% | 99% (active) | 99.6% (active) | 0% | 74% (active) | 92.5% (active) | 8% | 59% | 99.5% (active) | 10% | 99% (active) | 99.2% (active) |
| O=Nc1c(-c2cccc([N+](=O)[O-])c2)nc2cnccn12 | 39% | 99% (active) | 97.7% (active) | 24% | 99% (active) | 98.5% (active) | 54% | 99% (active) | 95.7% (active) | 23% | 99% (active) | 99.3% (active) | 4% | 99% (active) | 99.7% (active) | 58% | 99% (active) | 97.5% (active) |
